# Values without a mark were called inactive. Inconclusive results are not listed. Entries that show only a call come without a potency. Calls of active or inactive are those of the source. The call rests on the fitted dose curve; in most records, active means well fitted curve in the direction sought with a large enough effect; inconclusive means small, poorly fitted or top-dose-only effect, or another doubt; inactive means no such curve, though single readings can be large; an effect the other way counts as inactive or inconclusive.
# Legend:
# [1] = Quantitative High-Throughput drug screen in 47 multiple myeloma cell lines against the NCATS MIPE library collection: KMS11_JCRBsus cell viability assay (AID 1919873); further: nearly all actives have a fitted effect of over 50% in size; further: potency means the concentration at half of the fitted maximal effect
# In short: (§1)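 ATP-based luminescence (CellTiter-Glo, 5 min RT incubation) quantified surviving cells following two days' treatment with MIPE 4.0 agents at 37 °C, 5% CO2.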
# [2] = Quantitative High-Throughput drug screen in 47 multiple myeloma cell lines against the NCATS MIPE library collection: KMS28BM_JCRB cell viability assay (AID 1919874); further: nearly all actives have a fitted effect of over 35% in size; further: potency means the concentration at half of the fitted maximal effect
# In short: as §1
# [3] = molecular target: Cytochrome P450 3A4 (Homo sapiens) (UniProt P08684); experiment: qHTS for inhibitors of CYP3A4 against the NCATS DSHEA and TCM libraries (AID 1919971);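 further: inhibition lowers luminescence from luciferin made by CYP3A4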
# Sequence of Cytochrome P450 3A4 (Homo sapiens) (P08684 whole entry, looked up): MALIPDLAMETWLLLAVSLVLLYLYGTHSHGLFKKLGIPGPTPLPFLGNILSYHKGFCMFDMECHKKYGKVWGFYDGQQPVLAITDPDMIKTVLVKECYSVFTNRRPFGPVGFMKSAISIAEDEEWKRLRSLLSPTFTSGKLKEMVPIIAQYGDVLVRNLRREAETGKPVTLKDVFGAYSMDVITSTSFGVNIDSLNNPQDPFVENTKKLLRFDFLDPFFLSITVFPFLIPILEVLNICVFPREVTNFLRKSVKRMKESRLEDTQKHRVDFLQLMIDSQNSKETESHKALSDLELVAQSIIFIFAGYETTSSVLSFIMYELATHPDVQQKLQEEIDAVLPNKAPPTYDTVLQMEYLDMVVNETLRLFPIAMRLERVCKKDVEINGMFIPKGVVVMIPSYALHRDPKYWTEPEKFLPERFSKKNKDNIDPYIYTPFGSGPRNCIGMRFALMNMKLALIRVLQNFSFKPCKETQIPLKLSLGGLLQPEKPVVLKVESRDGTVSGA
# In short: (§2)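 Substances were tested against enzyme with a pro-luciferin substrate; minus-enzyme wells served as background. After NADPH-initiated oxidation (30-45 min, RT), light was generated with P450-Glo reagent.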
# [4] = molecular target: Cytochrome P450 2D6 (Homo sapiens) (UniProt P10635); experiment: qHTS for inhibitors of CYP2D6 against the NCATS DSHEA and TCM libraries (AID 1919972)
# Sequence of Cytochrome P450 2D6 (Homo sapiens) (P10635 whole entry, looked up): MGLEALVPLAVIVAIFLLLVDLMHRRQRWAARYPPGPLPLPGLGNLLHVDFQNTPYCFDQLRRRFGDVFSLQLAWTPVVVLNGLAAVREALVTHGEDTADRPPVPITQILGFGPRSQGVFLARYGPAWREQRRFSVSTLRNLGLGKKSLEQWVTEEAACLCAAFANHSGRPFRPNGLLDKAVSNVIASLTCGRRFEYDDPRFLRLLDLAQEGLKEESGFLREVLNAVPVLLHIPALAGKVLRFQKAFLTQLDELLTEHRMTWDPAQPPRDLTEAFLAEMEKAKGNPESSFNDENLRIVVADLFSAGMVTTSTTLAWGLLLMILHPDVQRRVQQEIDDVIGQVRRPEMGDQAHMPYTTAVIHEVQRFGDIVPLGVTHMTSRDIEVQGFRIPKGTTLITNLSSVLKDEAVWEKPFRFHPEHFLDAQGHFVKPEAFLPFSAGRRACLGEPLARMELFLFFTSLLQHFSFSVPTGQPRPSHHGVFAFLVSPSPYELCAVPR
# Text: Assay Development and Screening Technology Laboratory (ADST)
# National Center for Advancing Translational Sciences (NCATS), Rockville, MD
# National Institute of Health (NIH), Bethesda, Maryland
# Dietary Supplements and Natural Products have minor oversight of their safety and efficacy. We assembled a collection of Dietary Supplements and Natural Products (DSNP) as well as Traditional Chinese Medicinal (TCM) Plant extracts, which were screened against an in vitro panel of assays, including a liver cytochrome p450 enzyme panel, CAR/PXR signaling pathways, and P-gp transporter assays, to assess their activity. This pipeline facilitated the interrogation of Natural Product-Drug Interaction (NaPDI) through prominent metabolizing pathways. In addition, we compared the activity profiles of the DSNP/TCM substances with those of an approved drug collection. Many of the approved drugs have well-annotated mechanisms of action (MOA) while the MOAs for most of the DSNP and TCM samples remain unknown. […] Overall, we highlight four significant bioactivity profiles (measured by p-values) as examples of this prediction. […] To profile potential P-gp activity, a differential cell viability was measured against two cell lines: a parental KB-3-1 human cervical adenocarcinoma cell line and the drug-resistant subline KB-8-5-11 that overexpresses P-gp. […]
# 9; Read; Luminescence; ViewLux plate reader. […]
# [5] = molecular target: Cytochrome P450 2C9 (Homo sapiens) (UniProt P11712); experiment: qHTS for inhibitors of CYP2C9 against the NCATS DSHEA and TCM libraries (AID 1919973);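 further: luminogenic pro-luciferin CYP2C9 substrate turned into luciferin with NADPH regeneration; series mostly up to about 34 µM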
# Sequence of Cytochrome P450 2C9 (Homo sapiens) (P11712 whole entry, looked up): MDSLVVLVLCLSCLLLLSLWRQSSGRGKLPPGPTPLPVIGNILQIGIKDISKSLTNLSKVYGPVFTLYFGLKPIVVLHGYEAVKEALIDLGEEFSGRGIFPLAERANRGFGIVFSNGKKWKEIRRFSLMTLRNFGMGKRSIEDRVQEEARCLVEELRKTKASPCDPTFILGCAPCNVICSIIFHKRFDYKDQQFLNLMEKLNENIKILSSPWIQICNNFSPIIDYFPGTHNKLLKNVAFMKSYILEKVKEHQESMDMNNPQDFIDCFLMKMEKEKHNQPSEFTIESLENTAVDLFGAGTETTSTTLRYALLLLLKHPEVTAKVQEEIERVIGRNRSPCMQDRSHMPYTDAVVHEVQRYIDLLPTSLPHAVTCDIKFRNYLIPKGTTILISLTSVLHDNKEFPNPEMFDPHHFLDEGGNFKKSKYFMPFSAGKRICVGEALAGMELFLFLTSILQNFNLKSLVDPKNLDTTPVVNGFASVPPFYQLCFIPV
# In short: as §2
# [6] = molecular target: Cytochrome P450 2C19 (Homo sapiens) (UniProt P33261); experiment: qHTS for inhibitors of CYP2C19 against the NCATS DSHEA and TCM libraries (AID 1919974);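 further: luminescence from luciferin released by CYP2C19 oxidation of a pro-luciferin substrate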
# Sequence of Cytochrome P450 2C19 (Homo sapiens) (P33261 whole entry, looked up): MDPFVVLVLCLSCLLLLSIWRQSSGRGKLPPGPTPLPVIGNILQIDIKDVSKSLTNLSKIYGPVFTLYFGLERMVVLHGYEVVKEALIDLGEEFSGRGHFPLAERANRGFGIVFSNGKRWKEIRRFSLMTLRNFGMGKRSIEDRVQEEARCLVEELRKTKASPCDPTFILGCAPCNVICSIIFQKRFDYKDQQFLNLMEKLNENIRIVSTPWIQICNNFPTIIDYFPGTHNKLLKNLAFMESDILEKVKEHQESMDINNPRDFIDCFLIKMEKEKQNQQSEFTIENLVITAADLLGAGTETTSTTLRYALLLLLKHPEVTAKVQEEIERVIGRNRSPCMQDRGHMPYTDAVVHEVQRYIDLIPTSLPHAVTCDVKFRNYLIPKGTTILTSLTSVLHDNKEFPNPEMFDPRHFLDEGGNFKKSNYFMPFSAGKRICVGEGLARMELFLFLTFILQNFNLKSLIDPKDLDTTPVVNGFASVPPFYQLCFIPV
# In short: as §2
# [7] = KB-3-1 P-gp reporter qHTS against the NCATS DSHEA and TCM libraries (AID 1919975)
# In short: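 Cell viability qHTS: 500 KB-3-1 cells/well, substances in titration, ~72 h, 37C; luminescent CellTiter-Glo read.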
# [8] = molecular target: Cytochrome P450 1A2 (Homo sapiens) (UniProt P05177); experiment: qHTS for inhibitors of CYPIA2 against the NCATS DSHEA and TCM libraries (AID 1919976); further: series mostly up to about 37 µM
# Sequence of Cytochrome P450 1A2 (Homo sapiens) (P05177 whole entry, looked up): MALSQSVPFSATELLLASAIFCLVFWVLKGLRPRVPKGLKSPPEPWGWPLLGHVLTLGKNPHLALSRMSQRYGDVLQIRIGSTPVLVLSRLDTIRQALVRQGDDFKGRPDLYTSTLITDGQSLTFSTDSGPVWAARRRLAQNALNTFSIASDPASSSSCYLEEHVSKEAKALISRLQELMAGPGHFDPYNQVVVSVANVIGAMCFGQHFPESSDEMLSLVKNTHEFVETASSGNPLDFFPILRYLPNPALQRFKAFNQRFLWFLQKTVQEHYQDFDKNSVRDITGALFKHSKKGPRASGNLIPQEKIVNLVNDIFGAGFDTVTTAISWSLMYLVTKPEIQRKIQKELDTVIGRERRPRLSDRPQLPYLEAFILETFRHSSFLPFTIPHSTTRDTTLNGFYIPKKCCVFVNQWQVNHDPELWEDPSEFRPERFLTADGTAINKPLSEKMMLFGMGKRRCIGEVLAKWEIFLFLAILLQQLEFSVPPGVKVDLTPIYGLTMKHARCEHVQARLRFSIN
# In short: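 Luminescence read-out: pro-luciferin converted to D-luciferin by CYP1A2, detected with P450-Glo reagent after 30 min RT. Enzyme plus substrate got compounds for 15 min RT; NADPH regeneration solution (final 1x) started a 30-45 min reaction, light-protected.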
# [9] = qHTS Counterscreen for compound interference against the NCATS DSHEA and TCM libraries (AID 1919978); details: firefly luciferase detection reagent interference, luminescence;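 further: compounds preincubated with 1 µM D-luciferin or buffer before detection reagent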
# In short: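 Interference check: test samples were incubated with D-luciferin (final 1 uM) or buffer only for 15 min, room temperature, in a qHTS titration up to 39.8 uM, then developed with detection reagent and read by luminescence.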
# [10] = Dual reporter qHTS for agonist of Pregnane X Receptor (hPXR) against the NCATS DSHEA and TCM libraries: Fluorescence readout (AID 1920058)
# In short: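 Fluorescence read-out for cell viability: CellTiter-Fluor, 1 h at 37 °C, Ex/Em 405/540 nm. This followed ~24 h treatment of hPXR-Luc HepG2 cells with substances in agonist mode.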
compound,measurement,setting,value
CC(CCc1ccc(O)cc1)NCCc1ccc(O)c(O)c1 (centres undefined),Potency,[1],26.4 µM (active)
same,Potency,[2],26.4 µM (active)
COc1ccc2c(c1)c(CC(=O)O)c(C)n2C(=O)c1ccc(Cl)cc1,Potency,[1],inactive
same,Potency,[2],inactive
O=c1[nH]cc(F)c(=O)[nH]1,Potency,[1],13.2 µM (active)
same,Potency,[2],inactive
NCCc1cnc[nH]1,Potency,[1],inactive
same,Potency,[2],inactive
Cc1ccccc1N1C(=O)c2cc(S(N)(=O)=O)c(Cl)cc2NC1C (centres undefined),Potency,[1],inactive
same,Potency,[2],inactive
CN1C2CCC1CC(OC(=O)C(CO)c1ccccc1)C2 (centres undefined),Potency,[1],inactive
same,Potency,[2],inactive
Clc1ccc2nsnc2c1NC1=NCCN1,Potency,[1],inactive
same,Potency,[2],inactive
CC(C)(Oc1ccc(C2CC2(Cl)Cl)cc1)C(=O)O (centres undefined),Potency,[1],inactive
same,Potency,[2],inactive
O=C(c1ccc(OCCN2CCCCC2)cc1)c1c(-c2ccc(O)cc2)sc2cc(O)ccc12,Potency,[1],16.6 µM (active)
same,Potency,[2],23.5 µM (active)
Nc1nnc(-c2cccc(Cl)c2Cl)c(N)n1,Potency,[1],inactive
same,Potency,[2],inactive
Nc1c2c(nc3ccccc13)CCCC2,Potency,[1],inactive
same,Potency,[2],16.6 µM (active)
Nc1nc2c(ncn2COC(CO)CO)c(=O)[nH]1,Potency,[1],18.7 µM (active)
same,Potency,[2],29.6 µM (active)
N[C@@H](Cc1c[nH]c2ccc(O)cc12)C(=O)O,Potency,[1],inactive
same,Potency,[2],inactive
Nc1ccn([C@H]2CC[C@@H](CO)O2)c(=O)n1,Potency,[1],inactive
same,Potency,[2],inactive
CC12CC3CC(C)(C1)CC(N)(C3)C2,Potency,[2],2.64 µM (active)
CC(C)(C)C(=O)Oc1ccc(S(=O)(=O)Nc2ccccc2C(=O)NCC(=O)O)cc1,Potency,[1],inactive
same,Potency,[2],inactive
CN(C)C(=O)C(CCN1CCC(O)(c2ccc(Cl)cc2)CC1)(c1ccccc1)c1ccccc1,Potency,[1],10.5 µM (active)
same,Potency,[2],18.7 µM (active)
CN1CCN(C2=Nc3cc(Cl)ccc3Nc3ccccc32)CC1,Potency,[2],inactive
NC(CO)C(=O)NNCc1ccc(O)c(O)c1O (centres undefined),Potency,[2],23.5 µM (active)
CN(C)c1nc(N(C)C)nc(N(C)C)n1,Potency,[2],inactive
NC(=O)NO,Potency,[1],0.526 µM (active)
same,Potency,[2],0.935 µM (active)
O=c1c(-c2ccc(O)cc2)coc2cc(O)cc(O)c12,Potency,[2],inactive
CN(C)CCOC(c1ccccc1)c1ccccc1,Potency,[2],5.9 µM (active)
CN(C)CCC=C1c2ccccc2C=Cc2ccccc21,Potency,[2],3.72 µM (active)
CCOC(=O)c1ncn2c1CN(C)C(=O)c1cc(F)ccc1-2,Potency,[2],inactive
NCCCCCC(=O)O,Potency,[1],inactive
same,Potency,[2],inactive
Cn1c(=O)c2c(ncn2C)n(C)c1=O,Potency,[1],inactive
same,Potency,[2],inactive
same,outcome,[3],inactive
same,outcome,[4],inactive
same,outcome,[5],inactive
same,outcome,[6],inactive
same,outcome,[7],inactive
same,outcome,[8],inactive
same,max response,[9],2.12%
same,outcome,[10],inactive
Cc1ccc(C(=O)Nc2ccc(S(=O)(=O)O)c3cc(S(=O)(=O)O)cc(S(=O)(=O)O)c23)cc1NC(=O)c1cccc(NC(=O)Nc2cccc(C(=O)Nc3cc(C(=O)Nc4ccc(S(=O)(=O)O)c5cc(S(=O)(=O)O)cc(S(=O)(=O)O)c45)ccc3C)c2)c1,Potency,[2],inactive
Clc1ccc(C(c2ccccc2Cl)C(Cl)Cl)cc1 (centres undefined),Potency,[1],18.7 µM (active)
same,Potency,[2],16.6 µM (active)
CC1COc2c(N3CCN(C)CC3)c(F)cc3c(=O)c(C(=O)O)cn1c23 (centres undefined),Potency,[2],inactive
CNCCCC12CCC(c3ccccc31)c1ccccc12,Potency,[1],9.35 µM (active)
same,Potency,[2],16.6 µM (active)
CC(C)NCC(O)COc1ccc(CCOCC2CC2)cc1 (centres undefined),Potency,[2],inactive
CCCCc1oc2ccccc2c1C(=O)c1cc(I)c(OCCN(CC)CC)c(I)c1,Potency,[2],20.9 µM (active)
CS(=O)(=O)Nc1ccc([N+](=O)[O-])cc1Oc1ccccc1,Potency,[2],inactive
CN(CCOc1ccc(NS(C)(=O)=O)cc1)CCc1ccc(NS(C)(=O)=O)cc1,Potency,[1],inactive
same,Potency,[2],inactive
O=C1Cc2cc(CCN3CCN(c4nsc5ccccc45)CC3)c(Cl)cc2N1,Potency,[2],23.5 µM (active)
COC(=O)Nc1nc2ccc(C(=O)c3cccs3)cc2[nH]1,Potency,[2],inactive
CC(C)C(=O)Nc1ccc([N+](=O)[O-])c(C(F)(F)F)c1,Potency,[2],inactive
O=C1c2c(O)ccc(O)c2C(=O)c2c(NCCNCCO)ccc(NCCNCCO)c21,Potency,[1],1.48 µM (active)
same,Potency,[2],0.662 µM (active)
CC1(C)O[C@H]2CC(=O)OC[C@]23[C@H]2CC[C@@]4(C)[C@H](c5ccoc5)OC(=O)[C@H]5O[C@]54[C@]2(C)C(=O)C[C@@H]13,Potency,[1],inactive
same,Potency,[2],inactive
COc1ccccc1N1CCN(CC(O)COc2cccc3ccccc23)CC1 (centres undefined),Potency,[2],13.2 µM (active)
O=c1c(O)c(-c2ccc(O)c(O)c2)oc2cc(O)cc(O)c12,Potency,[2],inactive
same,outcome,[7],inactive
same,max response,[9],-0.891%
same,outcome,[10],inactive
C[C@](N)(Cc1ccc(O)c(O)c1)C(=O)O,Potency,[1],7.43 µM (active)
same,Potency,[2],inactive

# — PubChem BioAssay (NCATS)
